“And” between values parts separate entries of the source, which are not always exact repeats. Identical values can stand only once. ± gives the standard deviation of the averaged measurements.
What was measured:
Conditions in all cases: concentration: 10 µM; 24 h
HCC1569 [1] = test: cell number relative to DMSO (% of DMSO); higher = more cells (less growth inhibition / toxicity)
Procedure, shortened: (§1)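 HCC1569 and TDF cells (800 per well, 384-well plates, RPMI with 10% FBS) were treated with compounds at 10 µM for 24 h at 37 °C, in triplicate. Cells were fixed in 3.7% formaldehyde and stained with a rabbit anti-H1.0 antibody, an AlexaFluor 647 secondary and DAPI; six fields per well were imaged at ×10. H1.0 nuclear intensity or cell number is expressed as percent of the plate DMSO control, taking the median of replicates. HCC1569 values were smoothed for positional effects.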

TDF [2] = test: as above
Procedure, shortened: as §1

TDF [3] = test: H1.0 immunofluorescence intensity relative to DMSO (% of DMSO); higher = stronger H1.0 induction, active = 120 or more
Procedure, shortened: as §1

HCC1569 [4] = test: H1.0 immunofluorescence intensity relative to DMSO (% of DMSO); higher = stronger H1.0 induction, active = 140 or more
Procedure, shortened: as §1
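Wherever H1.0 immunofluorescence intensity relative to DMSO is given: TDF is a line of transformed human dermal fibroblasts of mesenchymal origin.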
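Wherever cell number relative to DMSO is given: TDF denotes transformed human dermal fibroblasts of mesenchymal origin.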

Row | SMILES | cell number (HCC1569 [1]) | cell number (TDF [2]) | H1.0 immunofluorescence intensity (TDF [3]) | H1.0 immunofluorescence intensity (HCC1569 [4])
1 | CC[C@@]1(O)C(=O)OCc2c1cc1n(c2=O)Cc2cc3c(CN(C)C)c(O)ccc3nc2-1 | 61.3 | 26.3 | 129 (active) | 142 (active)
2 | CN(Cc1cc(Br)cc(Br)c1N)C1CCCCC1 [Bromhexine] | 98.8 | 110 | 88.6 (inactive) | 123 (inactive)
3 | C=C1NC2(C(=O)COC(C)=O)C(CC3C4CCC5=CC(=O)C=CC5(C)C4C(O)CC32C)O1 (configuration not stated) | 96.8 | 108 | 86 (inactive) | 101 (inactive)
4 | COc1ccc(C(=O)NCc2ccc(OCCN(C)C)cc2)cc1OC [Itopride] | 101 | 104 | 92 (inactive) | 118 (inactive)
5 | O=c1nc[nH]c2c1ncn2C1CCC(CO)O1 (configuration not stated) [Didanosine] | 101 | 98.9 | 95.7 (inactive) | 109 (inactive)
6 | COc1cc2ncnc(Nc3ccc(Cl)cc3Cl)c2cc1OC [Ste11 MAPKKK Activation Inhibitor] | 83.8 | 97.5 | 89.8 (inactive) | 130 (inactive)
7 | Cc1ccccc1C(C(=O)NC1CCCCC1)N(C(=O)Cn1ccnc1C)c1cccc(F)c1 (configuration not stated) | 94.3 | 106 | 95.3 (inactive) | 105 (inactive)
8 | Cc1ccc(C(=O)Nc2ccc(S(=O)(=O)[O-])c3cc(S(=O)(=O)[O-])cc(S(=O)(=O)[O-])c23)cc1NC(=O)c1cccc(NC(=O)Nc2cccc(C(=O)Nc3cc(C(=O)Nc4ccc(S(=O)(=O)[O-])c5cc(S(=O)(=O)[O-])cc(S(=O)(=O)[O-])c45)ccc3C)c2)c1.[Na+].[Na+].[Na+].[Na+].[Na+].[Na+] [Suramin hexasodium] | 101 | 101 | 98.5 (inactive) | 102 (inactive)
9 | CC(C=CC1=C(C)CCCC1(C)C)=CC=CC(C)=CC(=O)O [9-cis Retinoic acid] | 105 ± 4.8 | 106 ± 5.2 | 87.8 (inactive) | 116 (inactive)
10 | C=C(c1ccc(C(=O)O)cc1)c1cc2c(cc1C)C(C)(C)CCC2(C)C [Bexarotene] | 104 | 103 | 84 (inactive) | 111 (inactive)
11 | CCN(CC)C(=O)c1ccc(O)c(OC)c1 [Vanillic acid diethylamide] | 101 | 103 | 94.3 (inactive) | 99.6 (inactive)
12 | COc1ccccc1N1CCN(CC(O)COc2cccc3ccccc23)CC1.Cl.Cl (configuration not stated) [Naftopidil.2HCl] | 97.4 | 98.3 | 88.6 (inactive) | 103 (inactive)
13 | COc1c(O)cc(O)c2c(=O)cc(-c3ccccc3)oc12 [Wogonin] | 100 | 98.7 | 91.2 (inactive) | 85.8 (inactive)
14 | N#CC(=Cc1c[nH]c2ccccc12)C(=O)c1ccc(O)c(O)c1 [Tyrphostin AG 808] | 93.1 | 100 | 86.2 (inactive) | 122 (inactive)
15 | COc1cc(CNC(=O)CCCCC=CC(C)C)ccc1O [Capsaicin] | 99 ± 1.3 | 99.2 ± 2.3 | 93.8 (inactive) | 95.8 (inactive)
16 | CCCC1CC(C(=O)NC(C(C)Cl)C2OC(SC)C(O)C(O)C2O)N(C)C1.Cl (configuration not stated) [Clindamycin.HCl] | 111 | 110 | 106 (inactive) | 91.3 (inactive)
17 | CC(COc1ccc(C=Cc2ccccc2)cc1)[N+](C)(C)C.[I-] (configuration not stated) | 95.6 | 84.6 | 107 (inactive) | 110 (inactive)
18 | O=C(O)c1ccc(NC(=O)[C@H](CC2CCCC2)n2cnc(C(F)(F)F)c2)nc1 | 100 | 100 | 96.9 (inactive) | 106 (inactive)
19 | COc1ccc(Cl)cc1NC(=O)Nc1cc(C)nc2ccccc12 [N-(5-Chloro-2-methoxyphenyl)-N'-(2-methyl-4-quinolinyl)urea] | 90 | 103 | 104 (inactive) | 148 (active)
20 | Cl.NC(N)=NC(=O)Cc1c(Cl)cccc1Cl [Guanfacine hydrochloride] | 104 | 114 | 86.8 (inactive) | 91.5 (inactive)
21 | NC1CCN(c2c(F)cc3c(=O)c(C(=O)O)cn(C4CC4)c3c2Cl)C1 (configuration not stated) [Clinafloxacin] | 103 | 101 | 94.3 (inactive) | 107 (inactive)
22 | CC(=O)NC(CSCC=C(C)CCC=C(C)C)C(=O)O (configuration not stated) | 101 | 101 | 93 (inactive) | 103 (inactive)
23 | CN(C)C1C(=O)C(C(N)=O)=C(O)C2(O)C(=O)C3=C(O)c4c(O)ccc(Cl)c4C(O)C3CC12.Cl (configuration not stated) [Demeclocycline hydrochloride] | 96.2 | 96.5 | 99.7 (inactive) | 104 (inactive)
24 | O=C(O)c1cn(-c2ccc(F)cc2)c2cc(N3CCNCC3)c(F)cc2c1=O [Sarafloxacin] | 105 | 95.3 | 99.5 (inactive) | 95.9 (inactive)

Row | SMILES | cell number (HCC1569 [1]) | cell number (TDF [2]) | H1.0 immunofluorescence intensity (TDF [3]) | H1.0 immunofluorescence intensity (HCC1569 [4])
25 | CCc1[nH]c(-c2ccc(OC)cc2)nc1-c1ccncc1 | 98.5 | 99.6 | 97 (inactive) | 120 (inactive)
26 | O=c1[nH]c2ccccc2n1CCCN1CCN(C(c2ccccc2)c2ccccc2)CC1 [Oxatomide] | 98.3 ± 2.3 | 105 ± 7.4 | 90.8 (inactive) | 101 (inactive)
27 | CCCCCCCCCCCCCCCC(=O)NCCO [Palmitoylethanolamide] | 104 | 101 | 92.4 (inactive) | 90.6 (inactive)
28 | COc1ccc(-c2ccc3cc(C(=O)O)ccc3c2)cc1C12CC3CC(CC(C3)C1)C2 [Adapalene] | 85.4 | 88.7 | 99.5 (inactive) | 102 (inactive)
29 | COc1cc2c3cc1Oc1cc(ccc1O)CC1c4c(cc(OC)c(O)c4Oc4ccc(cc4)CC3N(C)CC2)CC[N+]1(C)C (single isomer, unassigned; (+)) [(+)-Tubocurarine chloride] | 103 | 92.5 | 104 (inactive) | 89.2 (inactive)
30 | COc1cccc(-c2cc(=O)c3ccccc3o2)c1N | 99.7 and 100 and 98.4 | 105 and 103 | 85.6 (inactive) and 92.6 (inactive) and 87.8 (inactive) | 106 (inactive) and 104 (inactive)
31 | OCc1ccc(-c2nn(Cc3ccccc3)c3ccccc23)o1 | 102 | 106 | 98.9 (inactive) | 106 (inactive)
32 | Cl.Cl.NCCCCN [Putrescine dihydrochloride] | 102 | 118 | 94.1 (inactive) | 98.2 (inactive)
33 | C[N+](C)(C)CCOC(=O)CCC(=O)OCC[N+](C)(C)C.[Cl-].[Cl-] [Succinylcholine chloride] | 100 | 113 | 95.5 (inactive) | 84.7 (inactive)
34 | COc1cc2c(cc1OC)C(c1ccccc1)CN(C)CC2.O=C(O)C=CC(=O)O (configuration not stated) | 101 | 98.3 | 94.3 (inactive) | 92.5 (inactive)
35 | O=C(O)Cc1sc(-c2ccccc2)nc1-c1ccc(Cl)cc1 [Fentiazac] | 91.8 | 107 | 89.6 (inactive) | 116 (inactive)
36 | Clc1ccc(C(c2ccccc2Cl)C(Cl)Cl)cc1 (configuration not stated) [1-(2-Chlorophenyl)-1-(4-chlorophenyl)-2,2-dichloroethane] | 96.1 | 106 | 98.3 (inactive) | 92.9 (inactive)
37 | CC(C)NCC(O)COc1ccc(CC(N)=O)cc1 (stereo not drawn) [R(+)-Atenolol] | 98.9 | 109 | 90.9 (inactive) | 95.4 (inactive)
38 | COc1ccc(CC2c3cc(OC)c(OC)cc3CC[N+]2(C)C)cc1OC.[I-] (configuration not stated) [Laudanosine methiodide] | 101 | 112 | 91.3 (inactive) | 93.6 (inactive)
39 | CCCCCCCCCCCC(=O)O [Dodecanoic acid] | 100 | 102 | 103 (inactive) | 101 (inactive)
40 | CCc1nn(CCCN2CCN(c3cccc(Cl)c3)CC2)c(=O)n1CCOc1ccccc1 [Nefazodone] | 98.9 | 100 | 95.5 (inactive) | 110 (inactive)
41 | Cc1ccccc1CNc1ncnc2c1ncn2C1OC(CO)C(O)C1O (configuration not stated) [Metrifudil] | 97 | 94.5 | 93.7 (inactive) | 91.4 (inactive)
42 | CCc1cc(CCC2(C3CCCC3)CC(O)=C(Cc3nc4nc(C)cc(C)n4n3)C(=O)O2)cc(CC)n1 (configuration not stated) | 97.3 | 106 | 87.6 (inactive) | 104 (inactive)
43 | OCC1OC(n2cnc3c(Nc4ccccc4)ncnc32)C(O)C1O (configuration not stated) [N6-Phenyladenosine] | 101 | 118 | 86.1 (inactive) | 104 (inactive)
44 | CC(=O)C1CCC2C3CC=C4CC(OS(=O)(=O)[O-])CCC4(C)C3CCC12C.[Na+] (configuration not stated) [Pregnenolone sulfate sodium] | 105 | 110 | 95.8 (inactive) | 97.8 (inactive)
45 | O=C1c2ccc(O)cc2OC(c2cc(O)c(O)c(O)c2)C1O (configuration not stated) [Dihydrorobinetine] | 102 | 106 | 95.3 (inactive) | 95.3 (inactive)
46 | S=c1ccss1 [1,2-Dithiole-3-thione] | 101 | 103 | 89.6 (inactive) | 99.4 (inactive)
47 | N#CC(=Cc1ccc(O)cc1)C(N)=C(C#N)C#N [Tyrphostin AG 112] | 101 | 109 | 95.7 (inactive) | 81 (inactive)
48 | CNC1C(OC2C(OC3C(O)C(O)C(N=C(N)N)C(O)C3N=C(N)N)OC(C)C2(O)C=O)OC(CO)C(O)C1O (configuration not stated) [Streptomycin] | 105 | 103 | 96.7 (inactive) | 89 (inactive)

Source: the supplement of paper PMC7156485
